# Assay outcomes from PubChem.
# Shiga toxin inh – Shiga toxin inhibition; Vero cells, Shiga toxin protein synthesis inhibition reporter; inhibition, % at 38.7 µM; 290,000 compounds, 9.2% hits; in the data active = inhibition mostly above about 28%, no sharp cut-off; inactive = mostly below about 43%; note: 0% is about no effect
# Pf growth 96h – inhibits malaria parasite growth, 96 h; 320,000 compounds, 6.9% hits; P. falciparum luciferase reporter growth, 96 h; Potency, µM (titrated, usually from 28.7 µM), for inactives: at the highest dose activity change, negative = inhibition, hits mostly inhibitors; note: potency is the fitted concentration of half-maximal effect; % is set by controls: 0 for no effect and ±100 for the full control effect
#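 Two-generation exposure (96 h) targets delayed-death phenotype. Reporter parasites carrying integrated firefly luciferase, in red cells at 2% hematocrit and 0.05% parasitemia final, kept at 37 C, 5% CO2; luminescence loss indicates inhibition.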
# NS1 inh – blocks influenza NS1 protein function | 270,000 compounds, 0.4% hits | Potency, µM (titrated, usually from 46.1 µM), inactives show top-dose activity, positive = more growth; calls by dose curve; note: potency is the fitted concentration of half-maximal effect; actives are rising curves; nearly all actives have a fitted effect of over 50% in size
#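 In this qHTS, NS1 from influenza A is expressed in budding yeast, where it slows growth. Cells are switched from glucose to 2% galactose medium (pH 6.0, -URA), treated with compound, and growth recovery is read at OD600.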
# Pf growth 48h – inhibits P. falciparum growth in the first generation, 48 h. 310,000 compounds, 5.9% hits. Potency, µM (titrated, usually from 28.7 µM), inactives show at the highest dose activity change, negative = inhibition, hits mostly inhibitors. P. falciparum luciferase growth in erythrocytes, 48 h; note: potency is the fitted concentration of half-maximal effect; % is set by controls: 0 for no effect and ±100 for the full control effect
#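 Parasite viability was followed by luminescence of a genomically integrated firefly luciferase. Cultures held 0.1% parasitemia at 2% hematocrit (final), incubated under 5% CO2 at 37 C.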
# CHX counter – affects cycloheximide protein synthesis inhibition readout, counter-screen; cell reporter, cycloheximide protein synthesis inhibition counterscreen; max response, %; AID 2314; 300,000 compounds, 12% hits; in the data active = max response mostly above about 13%, no sharp cut-off; inactive = mostly below about 14%; note: read at 38.3 µM for the half of the compounds with a filed dose; 0% is about no effect
# The depositor's hits bear a star; i = inactive; ? = inconclusive; nt = no result shown; [ ] = remark or other dose. Hits are enriched below; roughly 21% of the tested compounds scored in any of these assays. Unless noted, calls come from the whole dose curve; as a rule, active = well fitted inhibition curve with a large enough effect; inconclusive = small, poorly fitted or top-dose-only effect, or another doubt; inactive = no such curve, though single readings can be large or run the other way.
SMILES,Shiga toxin inh,Pf growth 96h,NS1 inh,Pf growth 48h,CHX counter
CCOc1ccc2nc(SCC3CC3(Cl)Cl)[nH]c2c1 (stereo not given),114.5*,209.4%,-3.8%,187.1%,55.5*
O=c1c2[nH]c3ccc(F)cc3c2nc2n1CCS2,27.3,33.8%,nt,-12.5%,9.0
Cc1ccc(C(=O)N(CCc2ccccc2)Cc2ccccc2)cc1S(=O)(=O)N1CCCCC1,nt,8.28µM*,nt,13.1µM*,nt
Cn1c(C(=O)Nc2ccc3c(c2)OCO3)cc2sccc21,92.1*,nt,-64.5%,-9.3%,38.9
Nc1cc(C(=O)O)ccc1N1CCCCCC1,-16.6,nt,10.9%[9.22 µM],20.8%,-2.6
COc1ccc(CC(=O)NNC(=O)c2cc(Cl)ccc2OC)cc1,nt,13.9%,nt,0.0%,nt
O=C(NC(=S)Nc1ccc(F)c(Cl)c1)C1CC1,16.8,-6.5%,-18.3%,-37.2%,27.7*
COc1cccc(C2c3[nH]c4ccccc4c3C[C@H]3C(=O)N(C)CC(=O)N23)c1 (stereo not given in full),-3.8,7.38µM*,-3.3%,7.38µM*,-1.0
CC1(C)Cc2nc3sc(C(=O)O)c(N)c3cc2CS1,53.6,21.0%,nt,?,8.2
O=c1c2cc(F)ccc2sn1-c1ccc(F)cc1,nt,8.4%,nt,4.15µM*,nt
CCOc1ccc(NC(=O)c2ccccc2OC)cc1,67.8,nt,-13.6%,77.2%,40.3*
Cc1cccc(C2=NN(c3ccccc3)[C@H](CO)[C@H]2c2ccccc2)c1,i,nt,nt,nt,18.8
CCN1CCN(Cc2ccc(OCc3ccccc3)c(OC)c2)CC1,105.2*,i,-5.3%,127.2%,49.3*
COc1ccc(C2CC(c3ccccc3)Oc3cc(C)c(Cl)c(C)c32)cc1 (stereo not given),-5.7,nt,nt,nt,1.1
CCN1CCN(c2nc(N(C)c3ccccc3)nc(N)c2[N+](=O)[O-])CC1,-10.4,?,2.6%,-10.6%,0.9
O=C(CN1CCOCC1)Nc1nc(-c2ccc(Cl)cc2)cs1,17.1,8.2%,-7.2%,nt,16.9
CC1CCCC(CC(=O)O)(CC(=O)O)C1 (stereo not given),12.2,0.0%,?,?,1.3
CCOC(=O)c1c(N)nn(C(=O)C(C)C)c1-c1ccccc1,27.0,nt,-58.1%,nt,3.8
COc1ccc(C(CC(=O)O)NS(=O)(=O)c2ccc3c(c2)NC(=O)CO3)cc1 (stereo not given),-6.5,18.2%,6.2%,29.6%,-4.2
Cc1cc(Nc2nc3ccccc3nc2Cl)n(-c2ccc([N+](=O)[O-])cc2)n1,-16.8,1.04µM*,-9.9%,nt,1.3
CCN(CC)S(=O)(=O)c1cccc(NC(=O)Nc2cccc(C(F)(F)F)c2)c1,-7.4,4.15µM*,18.8%,nt,5.2
CN(CC1CCCO1)S(=O)(=O)c1ccc(C(=O)Nc2nccs2)cc1 (stereo not given),21.7*,?,-10.3%,?,24.1*
CC(=O)Nc1ccc(OCC(O)CN2CCN(c3ccc(F)cc3)CC2)cc1 (stereo not given),nt,-9.1%,12.1%,-13.1%,-0.9
COc1cc(C)ccc1Oc1ncnc(N)c1[N+](=O)[O-],-2.8,?,0.5%,4.4%,-3.5
O=C(O)c1ccc(/C=C2\CCCc3c2nc2ccccc2c3C(=O)O)cc1,-8.4,23.2%,15.0%,16.2%,-2.7
SMILES,Shiga toxin inh,Pf growth 96h,NS1 inh,Pf growth 48h,CHX counter
CC12CCC(c3c(C(=O)Nc4nccs4)nn(-c4ccccc4)c31)C2(C)C (stereo not given),17.5,-17.2%,-39.1%,?,4.7
NCCCC(N)(C(=O)O)C(F)F (stereo not given),-10.3,1.4%,-5.9%,-9.4%,1.5
CCCCC(=O)Nc1ccc(NC(=O)c2ccco2)cn1,67.4,5.2%,-5.3%,49.3%,20.0*
CC1=C(C(=O)OCc2ccccc2)C(c2cccc([N+](=O)[O-])c2)NC(=O)N1CCCCCC(=O)O (stereo not given),-17.6,10.4µM*,-1.2%,?,-4.4
Cc1ccc(Cl)cc1NC(=O)c1cnn2c1NC(c1ccco1)CC2C(F)(F)F (stereo not given),-25.7,?,0.0%,nt,0.7
CN1CCN(C(=O)c2ccc(NS(=O)(=O)c3cccc([N+](=O)[O-])c3)cc2)CC1,nt,7.5%,nt,57.8%,nt
CCN1/C(=C/c2cc[n+](C)cc2)C=Cc2cc(C)ccc21,8.2,-26.4%,15.5%,0.738µM*,-1.2
O=C(Nc1cccc(S(=O)(=O)N2CCCC2)c1)c1cc(S(=O)(=O)N2CCOCC2)ccc1F,nt,?,nt,9.28µM*,nt
CCCOc1ccc(NC(=O)C(=O)NCCCn2ccnc2)cc1,19.9,-11.5%,-4.9%,9.0%,13.1
NC(=O)[C@@H]1CC2(CC(c3cccc(NC(=O)COc4ccc(Cl)cc4)c3)=NO2)CN1C(=O)c1ccccc1 (stereo not given in full),-8.2,13.1µM*,-0.2%,10.4µM*,-5.3
CCOc1ccc(NC(=O)CN(C)C(=O)CSCc2cccc(C)c2)cc1OCC,nt,14.7µM*,nt,?,nt
